# Source: the supplement of paper PMC10849652
# The full data set covers some 7,900 targets. This sample favours those with a hit. About 0.6% of all pairs of compound and target were hits. A number with no mark means an inactive call.
# Assays:
# Assay in all cases: log2 fold change, soluble protein after heating vs DMSO (PISA); higher = thermal stabilisation; K562 cells, 10 uM, 30 min; active = over 0.2 and 3.5 SD of the protein, either way, in both replicates (recomputed)
# [1] = compound: NC(=O)Nc1cc(-c2cccc(F)c2)sc1C(=O)N[C@H]1CCCNC1
# Procedure, shortened: (§1)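 K562 cells at 2×10^6 cells/mL were given 10 μM compound for 30 min. Aliquots then went through 3 min of heating across 48°C-58°C, were pooled, and were extracted in PBS with 0.5% NP-40 at 4°C, and the supernatant after 21,000xg for 90 min was quantified by TMTpro 16plex LC-MS/MS with channel sums equalised. Thermal stability relative to control samples, from duplicates, is given as log2 fold change.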
# [2] = compound: NC(=O)c1cnc(N[C@@H]2CCCC[C@@H]2N)nc1Nc1cccc(-n2nccn2)c1
# Procedure, shortened: as §1
# [3] = compound: NC1(c2ccc(-c3nc4ccn5c(=O)[nH]nc5c4cc3-c3ccccc3)cc2)CCC1
# Procedure, shortened: as §1
# [4] = compound: NCC(=O)Nc1ccc(-n2nc(C(F)(F)F)cc2-c2ccc3c(ccc4ccccc43)c2)cc1
# Procedure, shortened: as §1
# entinostat = compound: Nc1ccccc1NC(=O)c1ccc(CNC(=O)OCc2cccnc2)cc1 [entinostat]
# Procedure, shortened: as §1
# vorinostat = compound: O=C(CCCCCCC(=O)Nc1ccccc1)NO [vorinostat]
# Procedure, shortened: as §1
# citarinostat = compound: O=C(CCCCCCNC(=O)c1cnc(N(c2ccccc2)c2ccccc2Cl)nc1)NO [citarinostat]
# Procedure, shortened: as §1
# silmitasertib = compound: O=C(O)c1ccc2c(c1)nc(Nc1cccc(Cl)c1)c1ccncc12 [silmitasertib]
# Procedure, shortened: as §1
# [5] = compound: O=C1NC(=O)C(c2cnc3ccccn23)=C1c1cn2c3c(cc(F)cc13)CN(C(=O)N1CCCCC1)CC2
# Procedure, shortened: as §1
# [6] = compound: c1cc(OCCN2CCCCC2)cc(-c2n[nH]c3ccc(-c4nnc[nH]4)cc23)c1
# Procedure, shortened: as §1
# entospletinib = compound: c1cn2cc(-c3ccc4cn[nH]c4c3)nc(Nc3ccc(N4CCOCC4)cc3)c2n1 [entospletinib]
# Procedure, shortened: as §1
# Sequence of UniProt Q86UP2 (Q86UP2 whole entry, looked up): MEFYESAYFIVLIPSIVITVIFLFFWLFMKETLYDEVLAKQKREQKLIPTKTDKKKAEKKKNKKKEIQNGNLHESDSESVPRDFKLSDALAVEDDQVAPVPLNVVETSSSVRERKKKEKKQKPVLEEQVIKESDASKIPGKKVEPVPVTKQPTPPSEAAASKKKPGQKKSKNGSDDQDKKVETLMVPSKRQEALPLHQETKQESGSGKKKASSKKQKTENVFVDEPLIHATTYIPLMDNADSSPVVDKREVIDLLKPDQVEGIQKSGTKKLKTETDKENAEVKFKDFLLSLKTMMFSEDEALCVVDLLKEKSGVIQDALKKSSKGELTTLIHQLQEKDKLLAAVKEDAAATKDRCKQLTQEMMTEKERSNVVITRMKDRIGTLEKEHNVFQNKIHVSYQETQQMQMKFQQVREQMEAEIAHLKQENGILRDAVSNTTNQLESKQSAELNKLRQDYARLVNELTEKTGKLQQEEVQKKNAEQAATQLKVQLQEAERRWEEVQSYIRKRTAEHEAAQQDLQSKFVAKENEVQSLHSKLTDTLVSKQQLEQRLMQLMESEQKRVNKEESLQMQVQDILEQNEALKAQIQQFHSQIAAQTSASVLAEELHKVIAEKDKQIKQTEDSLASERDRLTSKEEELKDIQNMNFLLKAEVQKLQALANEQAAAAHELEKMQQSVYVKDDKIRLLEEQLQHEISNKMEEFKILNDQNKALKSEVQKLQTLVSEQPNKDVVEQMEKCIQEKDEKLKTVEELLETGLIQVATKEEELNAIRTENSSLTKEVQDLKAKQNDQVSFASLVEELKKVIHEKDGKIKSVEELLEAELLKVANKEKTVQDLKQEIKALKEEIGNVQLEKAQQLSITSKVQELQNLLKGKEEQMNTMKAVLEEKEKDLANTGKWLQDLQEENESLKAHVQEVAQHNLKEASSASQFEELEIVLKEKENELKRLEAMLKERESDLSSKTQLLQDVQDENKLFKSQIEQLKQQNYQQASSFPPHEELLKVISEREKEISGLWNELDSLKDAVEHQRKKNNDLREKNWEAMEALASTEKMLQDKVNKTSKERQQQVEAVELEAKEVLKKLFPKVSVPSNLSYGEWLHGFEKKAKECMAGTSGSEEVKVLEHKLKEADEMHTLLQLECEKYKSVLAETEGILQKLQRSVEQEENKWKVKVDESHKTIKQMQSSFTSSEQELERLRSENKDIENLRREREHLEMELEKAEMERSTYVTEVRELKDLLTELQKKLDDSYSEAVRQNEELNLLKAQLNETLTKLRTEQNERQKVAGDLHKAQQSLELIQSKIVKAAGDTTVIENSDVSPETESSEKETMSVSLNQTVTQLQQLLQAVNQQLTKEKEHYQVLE
# Sequence of UniProt Q9HCC0 (Q9HCC0 whole entry, looked up): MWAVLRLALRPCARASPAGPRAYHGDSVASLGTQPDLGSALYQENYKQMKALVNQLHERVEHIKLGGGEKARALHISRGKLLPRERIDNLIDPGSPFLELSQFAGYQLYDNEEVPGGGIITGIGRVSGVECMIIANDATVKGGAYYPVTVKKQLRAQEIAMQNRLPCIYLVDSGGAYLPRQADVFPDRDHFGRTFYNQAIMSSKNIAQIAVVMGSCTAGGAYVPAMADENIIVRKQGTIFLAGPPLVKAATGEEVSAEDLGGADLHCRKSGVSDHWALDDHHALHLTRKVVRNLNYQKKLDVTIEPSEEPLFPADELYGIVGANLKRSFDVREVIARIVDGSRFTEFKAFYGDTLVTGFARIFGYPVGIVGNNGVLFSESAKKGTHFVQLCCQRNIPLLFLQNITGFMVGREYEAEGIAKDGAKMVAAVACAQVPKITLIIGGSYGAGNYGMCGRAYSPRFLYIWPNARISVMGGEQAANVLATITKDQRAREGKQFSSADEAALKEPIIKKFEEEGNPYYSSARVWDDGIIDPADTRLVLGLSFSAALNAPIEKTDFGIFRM
# Sequence of UniProt Q96AQ8 (Q96AQ8 whole entry, looked up): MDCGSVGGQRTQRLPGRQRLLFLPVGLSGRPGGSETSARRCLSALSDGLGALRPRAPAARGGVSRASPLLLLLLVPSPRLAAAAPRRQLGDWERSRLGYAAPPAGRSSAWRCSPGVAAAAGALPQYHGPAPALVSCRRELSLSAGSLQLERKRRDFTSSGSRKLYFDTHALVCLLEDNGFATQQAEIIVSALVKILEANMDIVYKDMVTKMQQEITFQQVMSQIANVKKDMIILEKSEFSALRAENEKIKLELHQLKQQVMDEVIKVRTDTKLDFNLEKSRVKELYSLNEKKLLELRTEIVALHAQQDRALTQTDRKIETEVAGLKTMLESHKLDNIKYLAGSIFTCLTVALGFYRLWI
# Sequence of UniProt Q9NVC6 (Q9NVC6 whole entry, looked up): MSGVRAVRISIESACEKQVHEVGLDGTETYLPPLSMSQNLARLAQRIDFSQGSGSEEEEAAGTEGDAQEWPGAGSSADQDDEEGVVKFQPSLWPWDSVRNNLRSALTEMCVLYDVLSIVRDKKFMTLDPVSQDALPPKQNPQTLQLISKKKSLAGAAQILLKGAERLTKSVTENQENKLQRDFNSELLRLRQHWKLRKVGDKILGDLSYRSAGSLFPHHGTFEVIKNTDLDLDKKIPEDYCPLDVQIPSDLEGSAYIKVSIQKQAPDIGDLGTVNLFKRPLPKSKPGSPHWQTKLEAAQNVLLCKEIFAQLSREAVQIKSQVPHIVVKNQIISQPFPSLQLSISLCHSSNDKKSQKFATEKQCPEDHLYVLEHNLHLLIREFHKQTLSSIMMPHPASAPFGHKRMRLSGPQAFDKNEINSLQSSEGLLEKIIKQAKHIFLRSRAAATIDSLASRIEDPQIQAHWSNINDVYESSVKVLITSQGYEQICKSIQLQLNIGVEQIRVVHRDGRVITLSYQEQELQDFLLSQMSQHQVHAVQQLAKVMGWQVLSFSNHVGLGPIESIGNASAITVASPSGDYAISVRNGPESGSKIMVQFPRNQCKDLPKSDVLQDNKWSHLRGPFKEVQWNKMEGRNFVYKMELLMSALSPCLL
# Sequence of UniProt Q8WWC4 (Q8WWC4 whole entry, looked up): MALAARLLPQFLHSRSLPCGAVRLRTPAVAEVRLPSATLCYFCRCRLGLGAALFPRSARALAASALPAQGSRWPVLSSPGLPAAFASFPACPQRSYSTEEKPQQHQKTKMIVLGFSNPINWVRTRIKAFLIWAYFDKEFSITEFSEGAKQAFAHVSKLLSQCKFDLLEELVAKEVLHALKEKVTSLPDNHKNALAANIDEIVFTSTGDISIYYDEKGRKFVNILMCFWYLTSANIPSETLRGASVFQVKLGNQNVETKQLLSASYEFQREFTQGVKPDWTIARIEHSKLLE
# Sequence of UniProt Q14145 (Q14145 whole entry, looked up): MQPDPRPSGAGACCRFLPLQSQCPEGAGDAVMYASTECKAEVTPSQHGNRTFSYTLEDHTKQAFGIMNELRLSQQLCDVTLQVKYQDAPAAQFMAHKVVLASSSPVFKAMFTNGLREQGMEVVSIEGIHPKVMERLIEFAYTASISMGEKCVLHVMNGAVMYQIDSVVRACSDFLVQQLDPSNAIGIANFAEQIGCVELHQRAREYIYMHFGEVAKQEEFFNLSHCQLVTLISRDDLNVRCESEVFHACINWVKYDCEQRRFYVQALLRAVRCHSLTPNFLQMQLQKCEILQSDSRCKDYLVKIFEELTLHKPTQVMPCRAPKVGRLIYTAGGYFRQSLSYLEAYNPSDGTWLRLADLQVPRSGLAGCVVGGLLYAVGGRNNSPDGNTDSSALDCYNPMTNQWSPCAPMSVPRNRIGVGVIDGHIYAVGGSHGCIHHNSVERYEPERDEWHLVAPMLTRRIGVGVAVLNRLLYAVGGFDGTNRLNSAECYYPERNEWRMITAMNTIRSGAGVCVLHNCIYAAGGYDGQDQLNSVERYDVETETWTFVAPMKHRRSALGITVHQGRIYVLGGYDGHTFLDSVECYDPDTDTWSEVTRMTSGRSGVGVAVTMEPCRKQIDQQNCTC
# Sequence of UniProt Q9H0B6 (Q9H0B6 whole entry, looked up): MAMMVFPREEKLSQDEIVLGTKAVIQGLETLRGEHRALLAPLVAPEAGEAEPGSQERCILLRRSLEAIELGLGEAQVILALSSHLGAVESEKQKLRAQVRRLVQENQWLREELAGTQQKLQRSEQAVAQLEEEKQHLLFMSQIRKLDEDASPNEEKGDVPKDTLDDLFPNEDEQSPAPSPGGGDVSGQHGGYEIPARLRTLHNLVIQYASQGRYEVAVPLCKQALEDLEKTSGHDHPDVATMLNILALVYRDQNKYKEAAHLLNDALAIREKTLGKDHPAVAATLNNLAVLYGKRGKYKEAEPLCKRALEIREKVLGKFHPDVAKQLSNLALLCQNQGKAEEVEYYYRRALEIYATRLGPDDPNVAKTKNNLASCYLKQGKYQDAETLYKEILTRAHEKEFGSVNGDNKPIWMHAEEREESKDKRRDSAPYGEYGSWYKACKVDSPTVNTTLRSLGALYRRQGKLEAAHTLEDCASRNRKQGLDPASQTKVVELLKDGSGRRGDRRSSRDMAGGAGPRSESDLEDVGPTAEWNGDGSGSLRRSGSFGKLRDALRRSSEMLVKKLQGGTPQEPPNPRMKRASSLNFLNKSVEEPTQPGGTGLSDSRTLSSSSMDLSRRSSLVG
# Sequence of UniProt O95372 (O95372 whole entry, looked up): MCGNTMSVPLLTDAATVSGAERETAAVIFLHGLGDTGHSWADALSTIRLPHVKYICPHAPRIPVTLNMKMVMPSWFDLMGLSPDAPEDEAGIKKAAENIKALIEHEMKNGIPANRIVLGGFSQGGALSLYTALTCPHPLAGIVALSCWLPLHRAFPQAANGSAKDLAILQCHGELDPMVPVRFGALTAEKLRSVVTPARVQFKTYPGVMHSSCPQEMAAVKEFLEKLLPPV
# Sequence of UniProt P33947 (P33947 whole entry, looked up): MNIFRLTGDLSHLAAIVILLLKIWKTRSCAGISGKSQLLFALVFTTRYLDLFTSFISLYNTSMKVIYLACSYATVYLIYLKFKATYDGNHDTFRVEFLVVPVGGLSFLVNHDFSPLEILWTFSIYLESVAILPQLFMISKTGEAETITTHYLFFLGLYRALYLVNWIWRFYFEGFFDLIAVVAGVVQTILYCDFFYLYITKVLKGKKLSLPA
Target,log2 fold change [1],log2 fold change [2],log2 fold change [3],log2 fold change [4],log2 fold change (entinostat),log2 fold change (vorinostat),log2 fold change (citarinostat),log2 fold change (silmitasertib),log2 fold change [5],log2 fold change [6],log2 fold change (entospletinib)
INPP1 (UniProt P49441),-0.11,-0.035,-0.108,-0.036,-0.089,-0.066,0.024,-0.042,0.023,-0.039,0.017
LONP2 (UniProt Q86WA8),0.094,0.024,-0.279,0.041,-0.05,-0.006,-0.069,0.105,-0.007,-0.219,-0.001
KTN1 (UniProt Q86UP2),0.036,0.06,0.035,-0.038,0.05,0.027,0.033,0.06,0.148,-0.189,-0.043
MARCKS (UniProt P29966),-0.018,0.108,0.038,0.07,-0.074,-0.159,0.062,-0.021,0.031,-0.08,0.004
LBR (UniProt Q14739),0.025,-0.008,0.004,-0.003,0.023,0.021,-0.021,-0.085,0.012,0.082,-0.174
MCUR1 (UniProt Q96AQ8),-0.043,-0.048,0.011,0.01,-0.028,-0.026,-0.001,-0.023,-0.036,-0.018,0.018
LEMD3 (UniProt Q9Y2U8),-0.206,-0.029,-0.142,-0.116,-0.017,0.035,0.053,-0.068,-0.077,0.057,-0.031
ILF2 (UniProt Q12905),-0.02,0.024,0.121,0.109,-0.049,-0.059,-0.037,0.13,0.378,-0.18,-0.103
KIF13A (UniProt Q9H1H9),-0.049,-0.008,-0.078,-0.064,0.04,-0.178,-0.041,0,-0.005,-0.061,0.066
LSS (UniProt P48449),0.017,0.108,0.142,-0.049,0.003,0.052,-0.01,0.001,-0.001,-0.033,0.004
MARK3 (UniProt P27448),-0.125,-0.181,-0.006,-0.113,0.064,0.139,0.103,-0.02,-0.017,-0.317,-0.024
LYPLA2 (UniProt O95372),0.02,0.043,-0.031,0.09,0.114,-0.065,0.018,-0.048,0,0.036,0.053
MAIP1 (UniProt Q8WWC4),-0.061,-0.06,-0.129,-0.009,-0.015,0.017,0.076,-0.012,-0.085,-0.012,-0.003
MAST4 (UniProt O15021),-0.217,-0.038,-0.298,-0.115,0.085,0.045,0.135,-0.053,0.051,-0.151,-0.052
LEO1 (UniProt Q8WVC0),0.003,-0.06,-0.028,-0.11,0.005,0.088,0.009,0.068,-0.153,-0.055,-0.094
KHDRBS1 (UniProt Q07666),-0.013,-0.038,-0.009,-0.034,-0.025,0.037,0.099,0.018,0.039,-0.064,0.189
KEAP1 (UniProt Q14145),0.007,-0.027,-0.076,-0.034,0.051,0.156,-0.005,0.122,0.143,-0.055,0.101
LPIN1 isoform 7 (UniProt Q14693),-0.006,-0.011,-0.039,-0.03,-0.027,0.136,0.001,-0.139,-0.098,-0.048,-0.078
KPNA4 (UniProt O00629),-0.06,-0.054,-0.072,-0.053,-0.01,0.019,0.051,0.065,-0.017,-0.111,-0.058
IRF2BPL (UniProt Q9H1B7),0.032,0.011,0.013,-0.004,-0.024,0.007,-0.001,0.027,-0.218 (active),-0.03,0.001
IGFBP4 (UniProt P22692),-0.019,0.032,-0.011,-0.02,0.022,-0.017,-0.124,0.119,0.044,0.15,0.147
MED17 (UniProt Q9NVC6),0.068,-0.33 (active),0.049,-0.034,-0.128,0.045,0.014,0.074,0.112,0.126,-0.068
KDM1A isoform 2 (UniProt O60341),0.055,-0.038,-0.063,0.012,0.155,0.135,0.007,0,-0.063,-0.064,-0.066
MCCC2 (UniProt Q9HCC0),0.047,-0.014,0.036,0.06,0.005,-0.043,0.083,0.025,0.006,-0.024,-0.002
KLC2 (UniProt Q9H0B6),-0.149,-0.084,-0.134,-0.044,0.031,0.044,0.061,0.063,0.007,-0.082,0.011
KDELR2 (UniProt P33947),-0.071,0.063,-0.073,-0.133,-0.02,-0.238,-0.026,-0.018,-0.031,-0.097,0.101
MAGEC2 (UniProt Q9UBF1),0.013,-0.037,-0.021,-0.004,-0.009,0.032,0.029,0.057,0.089,-0.09,0.061
